Pf Dd2 growth = Plasmodium falciparum Dd2 growth inhibition. 120,000 compounds, 4.3% hits. P. falciparum Dd2 growth, SYBR Green, 72 h. AID 1347417. Potency, µM (doses to about 28.9 µM), usual class: inhibitors; active means well fitted inhibition curve with a large enough effect; further: nearly all actives have a fitted effect of over 65% in size
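Infected erythrocytes (Dd2, 0.3% parasitemia, 2.5% hematocrit final) are added to compound in RPMI-1640/Albumax II medium, grown 72 h at 37C in low oxygen, then lysed with saponin/Triton-X containing SYBR Green and read by fluorescence.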
Each line names hits and unclear results; the compound was inactive in the other large screens; ! = not active in a repeat. The sample as a whole holds a higher share of hits than the screen did.

Cc1nnc(N2CCC(C(=O)NC(C)C)CC2)c2nn(-c3ccccc3)c(C)c12	none
O=C(c1cccs1)N1Cc2[nH]cnc2C[C@H]1c1nc(-c2ccc3ccccc3c2)no1	none
O=C(OCC1CCCO1)c1ccc2c(c1)N(Cc1ccccc1Cl)C(=O)c1ccccc1S2(=O)=O (stereo not drawn)	Pf Dd2 growth 8.9µM
Cc1cccnc1C(=O)N[C@@H]1CN(Cc2ccccc2)C[C@H]1CN(C)C	none
Cc1noc(-c2cn(C3CCN(C(=O)c4ccc(F)cc4)CC3)nn2)n1	none
Cc1ccccc1-c1nn(-c2ccc(F)cc2F)cc1CN1CCC(O)CC1	Pf Dd2 growth 11µM
COc1ccc(CCC(=O)N[C@@H]2CN(c3ncccn3)C[C@H]2CO)cc1	none
O=C(Cc1c[nH]c2ncc(-c3ccc(Oc4ccccc4)cc3)cc12)N1CCOCC1	none
CC(C)(CN1CCC(Cc2cccc(C(=O)O)c2)C1)N1CCOCC1 (stereo not drawn)	none
O=c1n(-c2ccc(F)cc2F)nc2n1CCN(Cc1cccc3ccccc13)C2	none
CCC(=O)Nc1ccc(C2(C(=O)N3CCN(c4ccccc4F)CC3)CCC2)cc1	none
CCOC(=O)c1cc(-c2ccc(OC)cc2)n(CCC(=O)NCc2ccccc2OC)c1C	Pf Dd2 growth 7.9µM
CN(C)CCNC(=O)c1ccc(-c2nn(C)c(=O)c3ccccc23)cc1	none
COc1ccc(-c2noc(CC3CCN(C(=O)CCCc4ccccc4)CC3)n2)cc1	none
O=C(NCCc1ccc(Cl)cc1)c1cc(-c2cnccc2Cl)c2cccn2n1	none
COc1ccc(CNC(=O)c2noc(-c3ccc(C)cc3)n2)c(OC)c1	none
Cc1ccc2nc(C3CCN(Cc4cccc(-c5cccnc5)c4)CC3)[nH]c(=O)c2c1	Pf Dd2 growth 8.91µM!
CCC(=O)N1CCc2oc(C)c(C(=O)N(C)C)c2C1	none
O=C(Cc1cccc(F)c1)N1CCCN(c2cc(-c3ccc(Cl)cc3)[nH]n2)CC1	none
COc1cccc(Nc2cc(C)nc3nc(-c4ccc(Cl)cc4)nn23)c1	none
CN(Cc1cccnc1)Cc1nc(CC(N)=O)nn1-c1ccc2c(c1)CCC2	none
COCCNC(=O)c1nc(-c2cccc(C(F)(F)F)c2)c2cnccn12	Pf Dd2 growth 10µM
Cc1nnc2n1CCC(NC(=O)c1ccc3c(c1)OCO3)CC2 (stereo not drawn)	none
C#CCNC(=O)C[C@@H]1c2nc(NC(=O)c3ccc(F)cc3)sc2C[C@@H]2[C@](C)(CO)[C@H](O)CC[C@]21C	none
O=C1c2cnc(-c3ccoc3)nc2OCCN1Cc1ccc(F)cc1F	none
COc1ccc(N2Cc3c(ncnc3N3CCC(N4CCCCC4)CC3)N(C)CC2=O)cc1	none
CC(C)CN1CCCC(c2nc3ccc(F)cc3c(=O)[nH]2)C1 (stereo not drawn)	Pf Dd2 growth 5.01µM
CCc1nnc(SCc2nc(-c3ccc(OC)c(OC)c3)oc2C)c2cc3sc(C)cc3n12	none
Cc1ccc(CCNC(=O)c2ccc3c(Cl)c4c(nc3c2)CCCC4)cc1	none
CO[C@H]1C(=O)N(C(C)C)[C@H]1C1CCN(S(=O)(=O)c2cccnc2)CC1	none
Cc1ccc(NC(=O)CCn2ccn3nc4c(c3c2=O)CCCC4)cc1	none
CC(=O)N1CCN(C(=O)C[C@@H]2C[C@@H](C(C)C)[C@H](CNC(=O)Nc3cccc(F)c3)C=C2C)CC1	none
Cc1c(C(=O)OC2CCCCCC2)[nH]c2c1C(=O)CC(c1ccccc1Cl)C2 (stereo not drawn)	Pf Dd2 growth 10µM
NC1CCN(C(=O)C2CCN(c3nc(-c4ccccc4)nc4c3CCC4)CC2)C1 (stereo not drawn)	none
Cc1nc([C@H]2CCN(Cc3ccc(F)cc3F)C[C@H]2NC(=O)CN(C)C)n[nH]1	none
O=C(Cn1c(SCc2cccc(F)c2)nc2ccncc21)Nc1ccc(Cl)cc1F	none
CNC(=O)c1cc[nH]c1C1CCCN(C(=O)Cn2c(=O)oc3ccccc32)C1 (stereo not drawn)	none
COc1ccccc1C(=O)N1CCC(c2c[nH]c3ccccc23)(c2c[nH]c3ccccc23)CC1	Pf Dd2 growth 3.55µM
COCCNC(=O)[C@H]1C[C@H](Oc2cccnc2)CN1C(=O)Cc1cccc(C)c1	none
CCc1ccc(CNC(=O)c2cc3cn(C4CCCC4)cc3s2)cc1	none
O=c1oc2c3c(ccc2c2ccccc12)OCN(Cc1ccccc1Cl)C3	Pf Dd2 growth 5.62µM
O=C(Nc1cc(-c2nc3cc(Cl)ccc3o2)ccc1Cl)c1cc([N+](=O)[O-])ccc1N1CCOCC1	none
COc1ccc(C)cc1NC(=O)N1CCC(Oc2ncccc2C(=O)N(C)C)C1 (stereo not drawn)	none
Cc1csc(NC(=O)c2nc3c(o2)CCN(Cc2cccc(F)c2)CC3)n1	none
CCCn1cc(S(=O)(=O)c2ccc(OCC)cc2)c(=O)c2cc(C)ccc21	none
Clc1ccc(-c2cnc([C@@H]3COCCN3C3CCNCC3)[nH]2)s1	none
CC(C)C1CN(C(=O)CN2CCCCC2=O)CCCN1Cc1ccc(F)cc1 (stereo not drawn)	none
NC(=O)c1ccc(CC2CCN(C(=O)C3CCC3)CC2)cc1	none
CN(C1CCNCC1)C1CCOCC1	none
Fc1ccccc1CNC1(Cc2cc(-c3ccccn3)on2)COC1	none
CC(C)CN(C1CCOCC1)C1CN(S(=O)(=O)c2ccc(F)cc2)C1	none
CCOc1ccccc1NC(=O)CSc1nc2c(c(=O)[nH]1)CCC2	none
O=C(COc1ccc(Cl)cc1Cl)N1CCC(N2CCOC2=O)CC1	none
CN1CCN(C(=O)[C@@H]2CCC[C@@H](NCc3cccc(Cl)c3)CN(C)C(=O)C2)CC1	none
CN1C(=O)C2(CCN(Cc3ccc(F)cc3)C2)c2ccccc21 (stereo not drawn)	Pf Dd2 growth 13µM
OC(CNc1nccc(-c2cccnc2)n1)COc1ccc(Cl)cc1 (stereo not drawn)	Pf Dd2 growth 14µM
Cc1cc(C(=O)N2CCC(=O)N(Cc3ccc(F)cc3)C(C(C)C)C2)n[nH]1 (stereo not drawn)	none
C#CCNC(=O)c1nc(-c2cccc(C(F)(F)F)c2)c2cnccn12	Pf Dd2 growth 3.5µM
Cc1ccc(-c2cc(N3CCCN(C(=O)Cc4ccccc4)CC3)n[nH]2)cc1C	none
O=C(NC[C@H]1O[C@@H](CO)[C@@H](O)[C@H]1N1CCN(c2ccc(F)cc2)CC1)c1cccs1	none
COCCN(Cc1nccs1)Cc1cn[nH]c1-c1ccc(F)cc1	none
Cc1cc(CNC(=O)c2cc(-c3ccco3)nc3c(Cl)cccc23)no1	Pf Dd2 growth 8.91µM
Cc1cn2nc(C(=O)NCCc3ccc(S(N)(=O)=O)cc3)cc2c(N2CCCC2)n1	none
CC1(C)C(=O)N(CC(=O)Nc2ccc(Cl)cc2)c2ccccc21	none
O=C(NCCN1CCCCC1)c1ccc(-c2nnc3ccc(NC(=O)C4CCC4)cn23)cc1	Pf Dd2 growth 1.26µM
Cc1cnc(C(=O)N[C@@H]2CCC[C@@H]2C(=O)N2CCN(C(C)C)CC2)cn1	none
